This is a sample that favours compounds with a hit; in the whole collection about 11% have one here.
VP16 counter: VP16 counterscreen qHTS for inhibitors of ROR gamma transcriptional activity; Drosophila S2 Gal4-VP16 UAS-luciferase, luminescence, 20 h; Potency, µM (series often up to 53.6 µM), hits mostly inhibitors; actives 3.5% (n = 310,000); AID 2546, 2010;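 also: Gal4-VP16 expression switched on by copper sulfate through the metallothionein promoter; nearly all actives have a fitted effect of over 50% in size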
RORgamma inh: qHTS for inhibitors of ROR gamma transcriptional activity; Potency, µM (series often up to 53.6 µM), actives largely listed as inhibitors; AID 2551, 2010; Nuclear receptor ROR-gamma (Mus musculus), P51450; actives 5.4% (n = 310,000); Drosophila S2 Gal4-RORgamma UAS-luciferase reporter, 20 h; also: nearly all actives have a fitted effect of over 60% in size
Target sequence (P51450 whole entry, looked up, the tested form may be a part): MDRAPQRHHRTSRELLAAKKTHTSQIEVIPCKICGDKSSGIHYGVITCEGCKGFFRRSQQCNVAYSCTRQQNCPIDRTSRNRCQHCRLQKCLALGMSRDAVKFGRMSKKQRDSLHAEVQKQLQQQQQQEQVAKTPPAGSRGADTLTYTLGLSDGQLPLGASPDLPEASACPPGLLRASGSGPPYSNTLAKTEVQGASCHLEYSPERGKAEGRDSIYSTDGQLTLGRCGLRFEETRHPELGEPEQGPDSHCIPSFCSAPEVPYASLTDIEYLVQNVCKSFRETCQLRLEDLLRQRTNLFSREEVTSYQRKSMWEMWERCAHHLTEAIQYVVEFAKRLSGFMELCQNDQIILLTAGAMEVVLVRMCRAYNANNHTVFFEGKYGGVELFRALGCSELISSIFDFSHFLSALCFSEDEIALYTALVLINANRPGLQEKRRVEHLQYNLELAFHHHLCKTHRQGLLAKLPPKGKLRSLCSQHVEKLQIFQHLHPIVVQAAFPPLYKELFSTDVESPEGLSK
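Luciferase reporter read in Schneider cells carrying Gal4-RORγ (mouse) and UAS-Photinus luciferase; cells given compound 1 h before 700 uM copper sulfate induction, then incubated 20 h at ambient temperature.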
SW480 rerep: A quantitative high throughput screen for small molecules that induce DNA re-replication in SW480 colon adenocarcinoma cells | SW480 DNA re-replication, Hoechst DNA content imaging, 48 h | Potency, µM (titrated, usually from 46.1 µM), hits mostly activators | actives 1.8% (n = 340,000); also: nearly all actives have a fitted effect of over 55% in size
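Readout is total intensity of Hoechst-stained nuclei, excited at 405 nm and collected at 500-530 nm. Compound treatment lasted 48 hr at 37 C in 5% CO2 before staining.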
IL-1B inflam inh: qHTS for Inhibitors of Inflammasome Signaling: IL-1-beta AlphaLISA Primary Screen; actives 4.7% (n = 360,000); activity change, % at 57.5 µM; THP-1 LPS/ATP IL-1B secretion, AlphaLISA, 16 h; hits give low values; AID 743279, 2014; in the data active = activity change below about -50%; inconclusive = mostly about -30% to -49%
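Secreted IL-1B measured by AlphaLISA bead assay after 16 h compound exposure of THP-1 cells; compounds (final up to 57.5 uM) added 1 h before LPS (250 ng/mL) and ATP (1.25 mM) stimulation; lower signal means less secretion.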
MCF10A rerep: A quantitative high throughput screen for small molecules that induce DNA re-replication in MCF 10a normal breast cells; MCF 10A DNA re-replication, Hoechst nuclear intensity, 48 h; Potency, µM (series often up to 46.1 µM), hits mostly activators; actives 2.9% (n = 350,000); AID 624296, 2012; also: nearly all actives have a fitted effect of over 50% in size
Each line names hits and unclear results; the compound was inactive in the other large screens; ! = not active in a repeat. Unless noted, calls follow the shape of the dose curve; as a rule, active = well fitted curve in the direction sought with a large enough effect; inconclusive = small, poorly fitted or top-dose-only effect, or another doubt; inactive = no such curve, though single readings can be large; an effect the other way counts as inactive or inconclusive.

O=C(COc1ccc(Br)cc1Cl)NC1CCN(Cc2ccccc2)CC1	IL-1B inflam inh -81.1
c1cc2c3c(cccc3c1)-c1cnccc1-2	IL-1B inflam inh -66 (no result: VP16 counter, RORgamma inh)
COc1cccc(OCC(=O)NNC(=O)c2ccc3ccccc3c2)c1	none
COCCNC(=O)c1cccc(OC2CCN(Cc3ccc(C(C)C)cc3)CC2)c1	IL-1B inflam inh -69, MCF10A rerep inconclusive
CCN(CCO)c1ccc(-n2c(N)c(C(=O)OC)c3nc4ccccc4nc32)cc1	IL-1B inflam inh -54, MCF10A rerep inconclusive
CCCCOc1[nH]c2nc(-c3ccco3)n(Cc3ccco3)c(=N)c2c1C#N	IL-1B inflam inh -82.5, MCF10A rerep inconclusive
Cc1cccc(NC(=S)N/N=C(\c2ccccc2)C(C)C)c1	VP16 counter inconclusive, RORgamma inh 4.47µM
Cc1nnc(NC(=O)c2cc(-c3ccncc3)nc3c(C)cccc23)s1	none
COc1ccc(S(=O)(=O)N(C)CC(=O)Nc2c(F)cccc2F)cc1	VP16 counter inconclusive, SW480 rerep 18.4µM, MCF10A rerep 8.2µM
COc1ccc(CN(C2CCCC2)S(=O)(=O)c2ccc(-n3cnnn3)c(OC)c2)cc1OC	IL-1B inflam inh -51.8
CC(C)C[C@@H](CC(=O)N[C@H](CC(=O)N[C@@H]1CCNC[C@H]1C(=O)N[C@H](CC(=O)N[C@@H](CCC(=O)O)CC(=O)O)Cc1c[nH]c2ccccc12)C(C)C)NC(=O)[C@@H]1CNCC[C@H]1N	none (no result: SW480 rerep, IL-1B inflam inh, MCF10A rerep)
O=C(N=Nc1c(O)[nH]c2ccccc12)c1cccs1	RORgamma inh inconclusive
OCCCNC(=S)Nc1ccc2nc(-c3ccccn3)c(-c3ccccn3)nc2c1	none
COc1cc(CCN(C(=O)c2cc3ccccc3[nH]2)C(c2ccccn2)c2nc3ccccc3[nH]2)cc(OC)c1 (stereo not given)	none (no result: VP16 counter, RORgamma inh, SW480 rerep, MCF10A rerep)
COc1cccc(N/C(SCc2ccccc2C)=C(/C#N)C(=O)NCc2cccs2)c1	none
O=C(C#Cc1cccc([N+](=O)[O-])c1)c1ccccc1	VP16 counter 3.16µM, RORgamma inh 2.82µM (no result: SW480 rerep, IL-1B inflam inh, MCF10A rerep)
O=C1N[C@H](Cc2ccccc2)COC(=O)[C@H](Cc2ccc(F)cc2)CC/C=C/C[C@@H]1CC(=O)N(CCO)Cc1ccccc1	IL-1B inflam inh -55 (no result: VP16 counter, RORgamma inh)
CCCCCCCCCn1c2c(c(=N)c3c1CCC3)CCCC2	VP16 counter inconclusive, RORgamma inh 3.98µM, SW480 rerep inconclusive, IL-1B inflam inh -98.8, MCF10A rerep inconclusive
CC(C)=CCC/C(C)=C/CC/C(C)=C/CC/C(C)=C/C(=O)O	none (no result: SW480 rerep, IL-1B inflam inh, MCF10A rerep)
COc1ccc(N(C)S(=O)(=O)c2cccc(C(=O)NCc3ccc(C)cc3)c2)cc1	IL-1B inflam inh -59 (no result: VP16 counter, RORgamma inh)
Cc1cc(C)cc(CC(=O)N2CCC2(C)C(=O)NS(=O)(=O)c2ccc(C(C)(C)C)cc2)c1 (stereo not given)	none (no result: VP16 counter, RORgamma inh, SW480 rerep, MCF10A rerep)
FC(F)Sc1ccc(NC(=S)NC2CCCC2)cc1	VP16 counter inconclusive, RORgamma inh 11µM
CCOC(=O)C1CCCN(C(=O)c2cc3cc(Br)ccc3oc2=O)C1 (stereo not given)	SW480 rerep 6.3µM
Cn1c(=O)c2cc(NC(=S)NC3CC3)ccc2n1C/C=C/c1ccccc1	none (no result: VP16 counter, RORgamma inh, SW480 rerep, MCF10A rerep)
CCc1cc(=O)oc2cc(OCc3ccc(C(=O)O)o3)ccc12	none
COc1ccccc1CCC(=O)OCC(=O)Nc1ccc2[nH]c(=O)[nH]c2c1	none (no result: VP16 counter, RORgamma inh)
C#CCOn1c(-n2nc(C)cc2C)nc2ccccc2c1=O	VP16 counter inconclusive, RORgamma inh 11.2µM
CC(=O)c1ccc(S(=O)(=O)N2CCN(CC(=O)Nc3ccccc3C(=O)NC3CC3)CC2)cc1	none (no result: VP16 counter, RORgamma inh)
C[C@](N)(Cc1ccc(O)cc1)C(=O)O	none (no result: IL-1B inflam inh)
CC(C)c1ccc(NC(=S)NCc2cccs2)cc1	VP16 counter inconclusive, RORgamma inh 16µM, SW480 rerep inconclusive, MCF10A rerep inconclusive
CCOc1cccc(C(=O)NC(=S)Nc2cccc(NC(=O)c3ccccc3Cl)c2)c1	VP16 counter 0.631µM, IL-1B inflam inh inconclusive
O=C(NN1C(=O)/C(=C/C=C/c2ccco2)SC1=S)c1ccncc1	none
CNC(=S)N1N=C(c2cccs2)CC1c1ccc(OC)cc1 (stereo not given)	RORgamma inh 20µM, IL-1B inflam inh inconclusive, MCF10A rerep inconclusive
CN(C(=O)COC(=O)/C=C/c1ccc2ccccc2n1)C1CCS(=O)(=O)C1 (stereo not given)	IL-1B inflam inh -105.8, MCF10A rerep inconclusive
O=S(=O)(Nc1ccc(C(O)(C(F)(F)F)C(F)(F)F)cc1)c1ccc(Cl)c2nonc12	IL-1B inflam inh -113.7 (no result: VP16 counter, RORgamma inh, SW480 rerep, MCF10A rerep)
COc1ccc(-n2c(C)cc(/C=C3\C(=N)N4N=C(CC(=O)N5CCOCC5)SC4=NC3=O)c2C)cc1	none
Cc1ccc(-c2nc3cccnc3s2)cc1NS(=O)(=O)c1cccs1	MCF10A rerep 16.4µM
OC1(Cc2cc(-c3ccccc3)no2)CCN(CCCc2ccccc2)CC1	MCF10A rerep inconclusive
CCOC(=O)c1sc(-c2ccc(Br)cc2)cc1N	SW480 rerep inconclusive, MCF10A rerep inconclusive
Cc1cccc(NC(c2ccc(C)s2)c2ccc3ccc(C)nc3c2O)n1 (stereo not given)	VP16 counter 5µM, RORgamma inh 10µM, SW480 rerep inconclusive, IL-1B inflam inh -74, MCF10A rerep 5.8µM
Cc1ccc(-c2nn(-c3ccccc3)cc2CN(Cc2ccccc2)C(=O)c2ccco2)o1	RORgamma inh inconclusive, SW480 rerep inconclusive, IL-1B inflam inh inconclusive, MCF10A rerep 16.4µM
CCOC(=O)C1CCN(S(=O)(=O)c2ccccc2[N+](=O)[O-])CC1	none (no result: VP16 counter, RORgamma inh)
Cc1ccccc1C(=O)N1CCc2c([nH]c3ccccc23)C1C(F)(F)F (stereo not given)	IL-1B inflam inh -54.7
c1ccc(-c2cccc(N3CC[C@@]4(CCCNC4)C3)c2)cc1	none (no result: SW480 rerep, IL-1B inflam inh, MCF10A rerep)
COC(=O)CNC(=O)COC(=O)/C=C/c1ccccc1[N+](=O)[O-]	MCF10A rerep 5.8µM
CC(=O)c1sc(NC(=O)c2ccc3c(c2)OCO3)nc1C	none
NC(=O)c1ccccc1OCCOc1ccc(Br)cc1	RORgamma inh inconclusive, SW480 rerep inconclusive, IL-1B inflam inh -59.2
Cc1cccc(C)c1-n1nnnc1C1(C)CCC(=O)N1c1ccc(N2CCOCC2)cc1 (stereo not given)	none (no result: VP16 counter, RORgamma inh, SW480 rerep, MCF10A rerep)
CC(=O)NCCNc1nc2cc(-c3ccc(C(=O)N4CCN(C)CC4)cc3)sc2c(=O)n1C	none (no result: VP16 counter, RORgamma inh, SW480 rerep, MCF10A rerep)

Screening results (PubChem BioAssay)
